This is part of a sample that, as a whole, favours compounds with a hit. Of some 79,000 tested, about 15% had one in any assay. Unmarked numbers belong to inactive results. The source made the active and inactive calls. Cut-off read from the data, not from the text of the source: active = growth inhibition above about 70%; inactive = the rest.
Assays:
[1] = NCI Yeast Anticancer Drug Screen. Data for the rad52 strain (AID 147);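 note: 0% = growth of vehicle-treated control cultures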; conditions: S. cerevisiae rad52 mutant growth inhibition, active compounds read high
Outline: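 Inhibition of yeast growth, referenced to vehicle controls, was the measured output for a strain with defective DNA damage repair.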

[2] = NCI Yeast Anticancer Drug Screen. Data for the wt1 strain (AID 149);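 note: 0% = growth of vehicle-treated wt1 cultures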; conditions: S. cerevisiae wt1 strain (SPY 50644) growth inhibition, active compounds read high
Outline: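 Growth inhibition read against vehicle controls after compound exposure of the wt1 yeast strain.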

[3] = NCI Yeast Anticancer Drug Screen. Data for the rad50EPP+ strain (AID 151);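 note: 0% = growth of vehicle-treated control cultures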; conditions: S. cerevisiae rad50 mutant strain, active compounds read high
Outline: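 Genetically defined yeast (rad50EPP+, DNA damage repair alteration) is grown with compound, and inhibition of growth is expressed relative to vehicle-treated controls.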

[4] = NCI Yeast Anticancer Drug Screen. Data for the mgt1 strain (AID 153); conditions: S. cerevisiae mgt1 mutant growth inhibition, active compounds read high
Outline: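 In the mgt1 strain, test compounds were added and growth inhibition was determined relative to vehicle-treated controls.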

[5] = NCI Yeast Anticancer Drug Screen. Data for the rad50 strain (AID 155);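 note: 0% = growth of vehicle-only cultures of the same strain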; conditions: S. cerevisiae rad50 strain growth inhibition, active compounds read high
Outline: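 Readout: growth inhibition relative to vehicle-treated cultures. Compound exposure was carried out in a genetically defined yeast strain deficient in DNA damage repair.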

[6] = NCI Yeast Anticancer Drug Screen. Data for the mec2-1 strain (AID 157); conditions: S. cerevisiae mec2-1 strain, active compounds read high
Outline: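 Each compound was tested on mec2-1 yeast, a strain altered in DNA damage repair or cell cycle control. Growth inhibition is reported relative to vehicle.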

[7] = NCI Yeast Anticancer Drug Screen. Data for the rad14 strain (AID 159);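 note: 0% = growth of vehicle-treated control cultures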; conditions: S. cerevisiae rad14 strain growth inhibition, active compounds read high
Outline: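 Growth inhibition vs vehicle controls; genetically altered yeast strain (DNA damage repair defect) treated with test compounds.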

[8] = NCI Yeast Anticancer Drug Screen. Data for the sgs1 mgt1 strain (AID 161);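 note: 0% = growth of cultures given vehicle only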; conditions: S. cerevisiae sgs1 mgt1 strain, active compounds read high
Outline: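 Genetically altered yeast, compound exposure, growth inhibition relative to vehicle.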

[9] = NCI Yeast Anticancer Drug Screen. Data for the CLN2oe strain (AID 163);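 note: 0% = growth of vehicle-only control cultures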; conditions: S. cerevisiae CLN2oe strain, active compounds read high
Outline: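 First, the altered yeast strain was treated with each compound; second, its growth was measured; finally, inhibition was derived by comparison with vehicle controls.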

[10] = NCI Yeast Anticancer Drug Screen. Data for the cln2 rad14 strain (AID 165);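 note: 0% = growth equal to vehicle treated cultures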; conditions: S. cerevisiae cln2 rad14 strain, active compounds read high
Outline: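 Test compounds were added to cln2 rad14 yeast cultures; inhibition of growth was then determined by comparison with vehicle treatment.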

[11] = NCI Yeast Anticancer Drug Screen. Data for the bub3 strain (AID 167); conditions: S. cerevisiae bub3 mutant strain, active compounds read high
Outline: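 Readout: yeast growth inhibition, expressed relative to vehicle-only wells. The test organism is a mutant strain from a panel with lesions in DNA repair or checkpoint genes.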

[12] = NCI Yeast Anticancer Drug Screen. Data for the wt2 strain (AID 169);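 note: 0% = growth of vehicle-treated yeast cultures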; conditions: S. cerevisiae wt2 strain growth inhibition, active compounds read high
Outline: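 The panel's yeast strains carry defined changes in DNA repair or cell cycle genes. Each strain is grown with compound, and growth loss is scored relative to vehicle.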

[13] = NCI Yeast Anticancer Drug Screen. Data for the sgs1 strain (AID 173);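 note: 0% = growth of vehicle-only control cultures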; conditions: S. cerevisiae sgs1 mutant, active compounds read high
Outline: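 Vehicle-treated cultures served as reference for growth inhibition of a yeast strain altered in DNA damage repair or cell cycle control after compound exposure.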

[14] = NCI Yeast Anticancer Drug Screen. Data for the mlh1 rad18 strain (AID 175); conditions: S. cerevisiae mlh1 rad18 strain growth inhibition, active compounds read high
Outline: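 Inhibition values reflect reduced growth of mutant yeast versus vehicle-treated controls following compound exposure; the mutations affect DNA damage repair.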

[15] = NCI Yeast Anticancer Drug Screen. Data for the rad18 strain (AID 177); conditions: S. cerevisiae rad18 mutant growth inhibition, active compounds read high
Outline: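 Steps: expose repair-mutant yeast to compound; measure growth; express as inhibition relative to vehicle control.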

[16] = at 5.0 µM (retest, dose inferred, filed as 0.5)
[17] = at 50.0 µM (retest, dose inferred, filed as 5.0)

Structure (SMILES): CCCCCCCCCCC(=O)Cl
- growth inhibition ([1]; at 1.2 µM): 13%
- growth inhibition ([1]; at 3.7 µM): 13%
- growth inhibition ([1]; at 11.0 µM): 12%
- growth inhibition ([1]; at 33.0 µM): 9%
- growth inhibition ([1]; at 100.0 µM): 31%
- growth inhibition ([2]; at 1.2 µM): 9%
- growth inhibition ([2]; at 3.7 µM): -2%
- growth inhibition ([2]; at 11.0 µM): -5%
- growth inhibition ([2]; at 33.0 µM): -5%
- growth inhibition ([2]; at 100.0 µM): 85% (active)
- growth inhibition ([3]; at 1.2 µM): 18%
- growth inhibition ([3]; at 3.7 µM): 22%
- growth inhibition ([3]; at 11.0 µM): 25%
- growth inhibition ([3]; at 33.0 µM): 40%
- growth inhibition ([3]; at 100.0 µM): 46%
- growth inhibition ([4]; at 1.2 µM): -21%
- growth inhibition ([4]; at 3.7 µM): -25%
- growth inhibition ([4]; at 11.0 µM): -28%
- growth inhibition ([4]; at 33.0 µM): -32%
- growth inhibition ([4]; at 100.0 µM): 85% (active)
- growth inhibition ([5]; at 1.2 µM): 14%
- growth inhibition ([5]; at 3.7 µM): 18%
- growth inhibition [5, 16]: 100% (active)
- growth inhibition ([5]; at 11.0 µM): 2%
- growth inhibition ([5]; at 33.0 µM): 9%
- growth inhibition [5, 17]: 98% (active)
- growth inhibition ([5]; at 50.0 µM): 58.2%
- growth inhibition ([5]; at 100.0 µM): 29%
- growth inhibition ([6]; at 1.2 µM): -1%
- growth inhibition ([6]; at 3.7 µM): 7%
- growth inhibition [6, 16]: 100% (active)
- growth inhibition ([6]; at 11.0 µM): -9%
- growth inhibition ([6]; at 33.0 µM): -23%
- growth inhibition [6, 17]: 98% (active)
- growth inhibition ([6]; at 50.0 µM): 7.75%
- growth inhibition ([6]; at 100.0 µM): 83% (active)
- growth inhibition ([7]; at 1.2 µM): -1%
- growth inhibition ([7]; at 3.7 µM): -2%
- growth inhibition ([7]; at 11.0 µM): -8%
- growth inhibition ([7]; at 33.0 µM): 39%
- growth inhibition ([7]; at 100.0 µM): 88% (active)
- growth inhibition [8, 16]: -18%
- growth inhibition [8, 17]: 36%
- growth inhibition ([8]; at 50.0 µM): 56.9%
- growth inhibition ([9]; at 1.2 µM): -4%
- growth inhibition ([9]; at 3.7 µM): -9%
- growth inhibition ([9]; at 11.0 µM): -25%
- growth inhibition ([9]; at 33.0 µM): -18%
- growth inhibition ([9]; at 100.0 µM): 77% (active)
- growth inhibition [10, 16]: 36%
- growth inhibition [10, 17]: 58%
- growth inhibition ([10]; at 50.0 µM): 31.9%
- growth inhibition ([11]; at 1.2 µM): -9%
- growth inhibition ([11]; at 3.7 µM): -4%
- growth inhibition [11, 16]: 16%
- growth inhibition ([11]; at 11.0 µM): -34%
- growth inhibition ([11]; at 33.0 µM): -33%
- growth inhibition [11, 17]: 64%
- growth inhibition ([11]; at 50.0 µM): 12.1%
- growth inhibition ([11]; at 100.0 µM): 54%
- growth inhibition ([12]; at 1.2 µM): 5%
- growth inhibition ([12]; at 3.7 µM): 1%
- growth inhibition ([12]; at 11.0 µM): -4%
- growth inhibition ([12]; at 33.0 µM): -2%
- growth inhibition ([12]; at 100.0 µM): 82% (active)
- growth inhibition ([13]; at 1.2 µM): 18%
- growth inhibition ([13]; at 3.7 µM): 14%
- growth inhibition ([13]; at 11.0 µM): 15%
- growth inhibition ([13]; at 33.0 µM): 25%
- growth inhibition ([13]; at 100.0 µM): 90% (active)
- growth inhibition [14, 16]: 100% (active)
- growth inhibition [14, 17]: 99% (active)
- growth inhibition ([14]; at 50.0 µM): -13.4%
- growth inhibition ([15]; at 1.2 µM): 25%
- growth inhibition ([15]; at 3.7 µM): 21%
- growth inhibition ([15]; at 11.0 µM): 15%
- growth inhibition ([15]; at 33.0 µM): 9%
- growth inhibition ([15]; at 100.0 µM): 89% (active)

Structure (SMILES): O=C(c1ccc(Cl)cc1)C1OC12C(=O)Nc1ccccc12 (stereo unspecified)
- growth inhibition ([1]; at 1.2 µM): 20%
- growth inhibition ([1]; at 3.7 µM): 99% (active)
- growth inhibition ([1]; at 11.0 µM): 99% (active)
- growth inhibition ([1]; at 33.0 µM): 99% (active)
- growth inhibition ([1]; at 100.0 µM): 99% (active)
- growth inhibition ([2]; at 1.2 µM): 1%
- growth inhibition ([2]; at 3.7 µM): 25%
- growth inhibition ([2]; at 11.0 µM): 98% (active)
- growth inhibition ([2]; at 33.0 µM): 98% (active)
- growth inhibition ([2]; at 100.0 µM): 99% (active)
- growth inhibition ([3]; at 1.2 µM): 17%
- growth inhibition ([3]; at 3.7 µM): 99% (active)
- growth inhibition ([3]; at 11.0 µM): 99% (active)
- growth inhibition ([3]; at 33.0 µM): 99% (active)
- growth inhibition ([3]; at 100.0 µM): 99% (active)
- growth inhibition ([4]; at 1.2 µM): 31%
- growth inhibition ([4]; at 3.7 µM): 100% (active)
- growth inhibition ([4]; at 11.0 µM): 100% (active)
- growth inhibition ([4]; at 33.0 µM): 100% (active)
- growth inhibition ([4]; at 100.0 µM): 99% (active)
- growth inhibition ([5]; at 1.2 µM): 13%
- growth inhibition ([5]; at 3.7 µM): 99% (active)
- growth inhibition [5, 16]: 100% (active)
- growth inhibition ([5]; at 11.0 µM): 99% (active)
- growth inhibition ([5]; at 33.0 µM): 99% (active)
- growth inhibition [5, 17]: 99% (active)
- growth inhibition ([5]; at 50.0 µM): 99.5% (active)
- growth inhibition ([5]; at 100.0 µM): 99% (active)
- growth inhibition ([6]; at 1.2 µM): 38%
- growth inhibition ([6]; at 3.7 µM): 99% (active)
- growth inhibition [6, 16]: 100% (active)
- growth inhibition ([6]; at 11.0 µM): 99% (active)
- growth inhibition ([6]; at 33.0 µM): 99% (active)
- growth inhibition [6, 17]: 100% (active)
- growth inhibition ([6]; at 50.0 µM): 99.7% (active)
- growth inhibition ([6]; at 100.0 µM): 99% (active)
- growth inhibition ([7]; at 1.2 µM): 24%
- growth inhibition ([7]; at 3.7 µM): 99% (active)
- growth inhibition ([7]; at 11.0 µM): 99% (active)
- growth inhibition ([7]; at 33.0 µM): 99% (active)
- growth inhibition ([7]; at 100.0 µM): 99% (active)
- growth inhibition [8, 16]: 100% (active)
- growth inhibition [8, 17]: 100% (active)
- growth inhibition ([8]; at 50.0 µM): 99.5% (active)
- growth inhibition ([9]; at 1.2 µM): 5%
- growth inhibition ([9]; at 3.7 µM): 40%
- growth inhibition ([9]; at 11.0 µM): 99% (active)
- growth inhibition ([9]; at 33.0 µM): 99% (active)
- growth inhibition ([9]; at 100.0 µM): 98% (active)
- growth inhibition [10, 16]: 100% (active)
- growth inhibition [10, 17]: 100% (active)
- growth inhibition ([10]; at 50.0 µM): 99.7% (active)
- growth inhibition ([11]; at 1.2 µM): 43%
- growth inhibition ([11]; at 3.7 µM): 99% (active)
- growth inhibition [11, 16]: 100% (active)
- growth inhibition ([11]; at 11.0 µM): 99% (active)
- growth inhibition ([11]; at 33.0 µM): 99% (active)
- growth inhibition [11, 17]: 100% (active)
- growth inhibition ([11]; at 50.0 µM): 99.7% (active)
- growth inhibition ([11]; at 100.0 µM): 99% (active)
- growth inhibition ([12]; at 1.2 µM): 9%
- growth inhibition ([12]; at 3.7 µM): 99% (active)
- growth inhibition ([12]; at 11.0 µM): 99% (active)
- growth inhibition ([12]; at 33.0 µM): 99% (active)
- growth inhibition ([12]; at 100.0 µM): 99% (active)
- growth inhibition ([13]; at 1.2 µM): 8%
- growth inhibition ([13]; at 3.7 µM): 99% (active)
- growth inhibition ([13]; at 11.0 µM): 99% (active)
- growth inhibition ([13]; at 33.0 µM): 99% (active)
- growth inhibition ([13]; at 100.0 µM): 99% (active)
- growth inhibition [14, 16]: 100% (active)
- growth inhibition [14, 17]: 100% (active)
- growth inhibition ([14]; at 50.0 µM): 99.5% (active)
- growth inhibition ([15]; at 1.2 µM): 6%
- growth inhibition ([15]; at 3.7 µM): 99% (active)
- growth inhibition ([15]; at 11.0 µM): 99% (active)
- growth inhibition ([15]; at 33.0 µM): 98% (active)
- growth inhibition ([15]; at 100.0 µM): 99% (active)

Reference: PubChem BioAssay (NCI)
